About 83,000 compounds went through this panel and 20% of them were active in at least one assay; those are over-represented in the sample as a whole.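 Method: cells in 96-well plates; compound added at one concentration; 48 h incubation; percent growth measured; values under 10 scored active.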
Columns and labels:
Assay in all cases: NCI-60 one-dose screen, 48 h (100 = growth as untreated, 0 = no growth, -100 = all killed)
Settings in all cases: 10 µM unless noted
K-562 leukemia = system: K-562 leukemia
MALME-3M melanoma = system: MALME-3M melanoma
MDA-MB-231 breast = system: MDA-MB-231 breast
RXF 393 renal = system: RXF 393 renal
SF-268 CNS = system: SF-268 CNS
SF-295 CNS = system: SF-295 CNS
SF-539 CNS = system: SF-539 CNS
UACC-257 melanoma = system: UACC-257 melanoma
HCT-15 colon = system: HCT-15 colon
M14 melanoma = system: M14 melanoma

Measured: growth

COc1cc(N=Cc2sc(Nc3nccs3)nc2O)cc(OC)c1OC
inactive: K-562 leukemia 84.4% | MALME-3M melanoma 79.2% | MDA-MB-231 breast 79.1% | RXF 393 renal 99.5% | SF-268 CNS 78.8% | SF-295 CNS 69.9% | SF-539 CNS 90.5% | UACC-257 melanoma 92.6% | HCT-15 colon 71.4%

COc1ccc(C(=O)/C=C/c2ccc(OCc3ccc(C)cc3)c(OC)c2)cc1OC
inactive: K-562 leukemia 25.4% | MALME-3M melanoma 87.8% | MDA-MB-231 breast 59% | RXF 393 renal 103% | SF-268 CNS 72.4% | SF-295 CNS 75.2% | SF-539 CNS 72.1% | UACC-257 melanoma 80.3% | HCT-15 colon 34.4%

CC(=O)c1ccc(Nc2nc(SC(C)C)nc(-c3ccccc3)c2C#N)cc1
inactive: K-562 leukemia 92.6% | MALME-3M melanoma 112% | MDA-MB-231 breast 95.7% | RXF 393 renal 103% | SF-268 CNS 91.9% | SF-295 CNS 109% | SF-539 CNS 95.5% | UACC-257 melanoma 108% | HCT-15 colon 101%

COc1cccc(COc2ccc(/C=C3/C(=O)Nc4cc(Cl)ccc43)cc2)c1
inactive: MALME-3M melanoma 96.7% | MDA-MB-231 breast 78.2% | RXF 393 renal 88.7% | SF-268 CNS 99.5% | SF-295 CNS 103% | SF-539 CNS 93% | UACC-257 melanoma 104% | M14 melanoma 104% | HCT-15 colon 99.6%

— PubChem BioAssay (NCI)
